A selection: hits, their analogues and other compounds. The true share with any hit is near 19%.
TDP1 cell CPT: DT40-hTDP1 cell growth loss with CPT; Potency, µM (doses to about 46.2 µM), hits mostly inhibitors; chicken DT40 Tdp1-/-;hTDP1 cells + 20 nM CPT, ATP luminescence, 48 h; AID 686979; 420,000 tested, 12% active; also: nearly all actives have a fitted effect of over 55% in size
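Chicken DT40 Tdp1-/- cells complemented with human TDP1, 400 cells/well, exposed to compounds plus 20 nM camptothecin for at least 48 h at 37 C; viability read as ATP content by CellTiter-Glo luminescence.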
DT40 TDP1 no CPT: qHTS for Inhibitors of human tyrosyl-DNA phosphodiesterase 1 (TDP1): qHTS in cells in absence of CPT; 420,000 tested, 15% active; DT40 Tdp1-/- hTDP1 cells, no CPT, ATP luminescence, 48 h; AID 686978, 2013; Potency, µM (doses to about 46.2 µM), usual class: inhibitors; also: nearly all actives have a fitted effect of over 55% in size
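Compound effects on proliferation are scored in DT40 Tdp1-/-;hTDP1 cells in the absence of CPT. ATP levels (CellTiter-Glo luminescence) are recorded after a ≥48 hr, 37 °C incubation.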
IL1B secr inh: blocks inflammasome-driven IL-1 beta release. 360,000 tested, 4.7% active. AID 743279. THP-1 LPS/ATP IL-1B secretion, AlphaLISA, 16 h; hits give low values. activity change, % at 57.5 µM; in the data active = activity change below about -50%; inconclusive = mostly about -30% to -49%
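Secreted IL-1B measured by AlphaLISA bead assay after 16 h compound exposure of THP-1 cells; compounds (final up to 57.5 uM) added 1 h before LPS (250 ng/mL) and ATP (1.25 mM) stimulation; lower signal means less secretion.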
HT1080 IDH1KD tx: HT-1080 IDH1 knockdown cell toxicity (counter line) | HT-1080 IDH1 knockdown viability, ATP luminescence, 48 h | Potency, µM (highest dose often 46.1 µM), usual class: cytotoxic | 360,000 tested, 2% active | AID 686971
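Using the IDH1-knockdown HT-1080 line run in the same batch and compound series as the NT line, viability after 48 h at 37 °C was determined by CellTiter-Glo luminescence and expressed as % activity.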
HT1080-NT tox: kills 2HG-producing HT-1080-NT fibrosarcoma cells; HT-1080-NT fibrosarcoma viability, CellTiter-Glo ATP luminescence, 48 h; Potency, µM (highest dose often 46.1 µM), usual class: cytotoxic; 360,000 tested, 1.6% active;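 also: NT is the 2HG producing partner of a matched IDH1 knockdown line; nearly all actives have a fitted effect of over 55% in size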
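A 48-hour cytotoxicity screen used HT-1080-NT cells plated 2 hours before compound delivery. ATP-based CellTiter-Glo luminescence measured viability, normalized to DMSO and no-cell controls.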
Large screens that a line does not name were inactive. Unless noted, calls follow the shape of the dose curve; as a rule, active = well fitted curve in the direction sought with a large enough effect; inconclusive = small, poorly fitted or top-dose-only effect, or another doubt; inactive = no such curve, though single readings can be large; an effect the other way counts as inactive or inconclusive.

COc1ccc(OCC(=O)NNC(=O)c2ccc3c(=O)n4c(nc3c2)CCC4)cc1	none
CC(C)C[C@H](NC(=O)N1c2ccccc2NC(=O)[C@@H]1C(C)C)C(=O)N[C@@H](Cc1ccccc1)C(=O)O	none
Cc1ccccc1-c1cc2nc(NCCc3ccncc3)n(C)c(=O)c2s1	TDP1 cell CPT 16.4µM, DT40 TDP1 no CPT 14.6µM, HT1080 IDH1KD tx inconclusive, HT1080-NT tox inconclusive
Cc1cc(NCCN(C)C)n2nc(-c3cccs3)cc2n1	IL1B secr inh -99.9
O=C(Cc1ccccc1)N/N=C/c1cc(Br)cc(Cl)c1O	TDP1 cell CPT 3.7µM, DT40 TDP1 no CPT 2.3µM, IL1B secr inh inconclusive, HT1080 IDH1KD tx inconclusive, HT1080-NT tox inconclusive
O=C1CCCN2N=C(SCC(=O)Nc3cccc(C(F)(F)F)c3)SC2=N1	TDP1 cell CPT 4.6µM, DT40 TDP1 no CPT 5.2µM, HT1080 IDH1KD tx inconclusive
Cc1oc(C(N)=O)nc1-c1ccccc1	HT1080-NT tox inconclusive
Cc1cccc(CN2CCc3c(OCC(=O)N4CCCc5ccccc54)cccc3C2=O)c1	TDP1 cell CPT 4.6µM, DT40 TDP1 no CPT 5.8µM, IL1B secr inh inconclusive, HT1080 IDH1KD tx inconclusive, HT1080-NT tox inconclusive
CCCCN1C(C(=O)c2ccccc2)=C(OC(C)=O)c2ccccc2S1(=O)=O	TDP1 cell CPT 5.2µM, DT40 TDP1 no CPT 4.6µM (no result: IL1B secr inh, HT1080 IDH1KD tx, HT1080-NT tox)
CCOc1ccc(CSC2=NCCN2)cc1[N+](=O)[O-]	TDP1 cell CPT inconclusive, DT40 TDP1 no CPT 16µM, IL1B secr inh -61, HT1080 IDH1KD tx inconclusive
O=C(c1ccc(Br)cc1)c1cc2ccc(O)cc2oc1=O	TDP1 cell CPT inconclusive, DT40 TDP1 no CPT 16.4µM
CC(C)CN1C2CCCC1CC(NC(=O)c1ccc([N+](=O)[O-])cc1)C2 (configuration not stated)	none
COc1ccc(OC)c(-c2noc(N3CCN(c4ccc(Cl)cc4)CC3)n2)c1	TDP1 cell CPT inconclusive, DT40 TDP1 no CPT 15µM (no result: IL1B secr inh, HT1080 IDH1KD tx, HT1080-NT tox)
CCOc1ccccc1Nc1cc(C)c2cccc(C)c2n1	none
Cc1ccc(NC(=O)COC(=O)[C@@H]2CCCN2C(=O)c2cccs2)cc1S(=O)(=O)N(C)C	none
CC(=O)Oc1ccc(C(=O)Nc2ccc(C3(C#N)CCCC3)cc2)cc1	TDP1 cell CPT 16µM, DT40 TDP1 no CPT 16µM, IL1B secr inh -59, HT1080 IDH1KD tx inconclusive
O=C(CN1C(=O)CCc2cc(Br)ccc21)Nc1ccc(OC(F)(F)F)cc1	TDP1 cell CPT inconclusive (no result: IL1B secr inh, HT1080 IDH1KD tx, HT1080-NT tox)
N#CC1=C(SCC(=O)Nc2ccc(C(=O)O)cc2)NC(=O)CC1c1ccco1 (configuration not stated)	none
COC(=O)C1=C(C(=O)OC)[C@@H]2N(C)c3ccc(OC)cc3[C@@]23C[C@@H](C(=O)OC)N(C(=O)c2cc(C)oc2C)C3=N1	TDP1 cell CPT 23.1µM, DT40 TDP1 no CPT inconclusive
COc1cc2cc(CN(Cc3nnnn3Cc3ccco3)C3CCCCC3)c(=O)[nH]c2cc1OC	none
COc1ccc(NC(=O)N2CCC(n3nnc4cc(C)ccc43)CC2)cc1	DT40 TDP1 no CPT inconclusive
CCOc1ccc(NC(c2ccc(Cl)cc2)c2nnc(-c3cccc(F)c3)o2)cc1 (configuration not stated)	TDP1 cell CPT inconclusive (no result: IL1B secr inh, HT1080 IDH1KD tx, HT1080-NT tox)
COc1ccc(NS(=O)(=O)c2ccc3c(c2)[C@H]2C=CC[C@H]2[C@@H](c2ccc(C(=O)O)cc2)N3)cc1	TDP1 cell CPT inconclusive, DT40 TDP1 no CPT inconclusive
Cc1cc(C)c(NC(=O)Cn2nnc(C(=O)NCc3ccc4c(c3)OCO4)c2N)c(C)c1	none
CC1CCN(c2nc3ccccc3nc2C(C#N)C(=O)OC2CCCCC2)CC1 (configuration not stated)	TDP1 cell CPT 16µM, DT40 TDP1 no CPT inconclusive
O=C(NCCCn1cccn1)c1cc(COc2ccc(F)cc2Cl)on1	none
Cc1cc(C=O)c(C)n1-c1ccc(N2CCOCC2)cc1	TDP1 cell CPT inconclusive, DT40 TDP1 no CPT inconclusive, IL1B secr inh inconclusive
CCC1(c2ccccc2)NC(=O)N(CC(=O)NCC2COc3ccccc3O2)C1=O (configuration not stated)	TDP1 cell CPT inconclusive, DT40 TDP1 no CPT inconclusive
